Consider 98 compounds from PubChem BioAssay AID372 (MTDP, 2006).

About 770 (0.77%) of roughly 100,000 compounds were called active. The sample holds actives, similar compounds and a random draw of the others, so the mix is not that of the screen. Rule as the data show it: active = inhibition above about 50%; inactive = the rest.

For orientation: inhibition means the share of the control response that was lost under treatment.

This experiment deals with Gag-Pol polyprotein (Human immunodeficiency virus type 1 group M subtype B (isolate HXB2)) (UniProt P04585). The experiment in a line: RNase H inhibition, HIV 1 Gag Pol polyprotein, FRET biochemical assay, screening (AID 372). Particulars: HIV-1 RT RNase H, FRET RNA/DNA substrate fluorescence; at 10 µM; stronger effect = higher value.
With `O=C1c2cccc3ccc(Cl)c(c23)C(=O)N1Oc1ccc([N+](=O)[O-])cc1[N+](=O)[O-]`, the inhibition is 3% (inactive).
Then `C=CCn1c(-c2nonc2NC(C)=O)nc2ccccc21`, with 42% (inactive); and `CC(c1ccccc1)N1C(=O)/C(=C/c2cccc([N+](=O)[O-])c2)SC1=S` (stereo not drawn), with 11% (inactive); and `COc1cc(NC(=O)c2cccc(Cl)c2)ccc1NC(=O)c1cc2ccccc2o1`, with 34% (inactive).
Regarding `O=C(CSc1nc2ccccc2s1)Nc1ccc(F)c(Cl)c1`, the inhibition was 23% (inactive).
Next, `O=C(/C=C\c1ccccc1)Nc1ccc2oc(-c3ccccc3)nc2c1`: 16% (inactive); `O=S(=O)(NCCSCc1ccccc1)c1ccc(Cl)cc1`: 15% (inactive); `O=C(Nc1ccc2ccccc2c1)C1CCCCC1`: 2% (inactive).
Next, `OCc1ccc(-c2cccc(Cl)c2)o1`: 28% (inactive); `O=[N+]([O-])c1ccc(Cl)c(S(=O)(=O)Nc2ccccn2)c1`: 0% (inactive).
With `O=C(Sc1nnnn1-c1ccccc1)c1ccccc1Br`, the inhibition is 0% (inactive).
With `O=C(Cc1ccc(Cl)cc1)Nc1ccc2oc(-c3ccc(F)cc3)nc2c1`, the inhibition is 54% (active).
For the compound `CCOc1ccc(C(=O)NCc2ccco2)cc1Br`, the inhibition was 5% (inactive).
As for `CC(=O)c1ccc(N2CCCCC2C)c(F)c1` (stereo not drawn), the inhibition is 0% (inactive).
With `CCOC(=O)c1c(-c2ccc(C(C)C)cc2)csc1N`, the inhibition is 27% (inactive).
In the case of `Cc1cc(OCC(=O)N2CCN(c3ccccn3)CC2)ccc1Br`, the inhibition is 24% (inactive).
For the compound `O=C1NC(=O)N(c2ccccc2F)C(=O)/C1=C/c1ccc(I)o1`, the inhibition is 0% (inactive).
Next, `Cc1cc(C)cc(OC(=O)Cn2c(=O)sc3cccc(Cl)c32)c1`: 11% (inactive); `O=c1c2ccccc2c(-c2ccccc2)nn1CCc1ccccc1`: 53% (active).
As to `COC(=O)c1sc(NC(=O)C2CC3CCC2C3)c(C(N)=O)c1C` (stereo not drawn), the inhibition is 11% (inactive).
As to `COc1ccc(N2C(=O)c3cccc4c([N+](=O)[O-])ccc(c34)C2=O)cc1`, the inhibition is 16% (inactive).
Next, `CCOC(=O)C1=C(C)N=c2s/c(=C\c3ccc(-c4cc(C)c(C)c([N+](=O)[O-])c4)o3)c(=O)n2C1c1ccc(OC)cc1` (stereo not drawn): 55% (active); `CC1=C(C#N)C(c2cccc(F)c2)C2=C(CC(c3ccccc3)CC2=O)N1` (stereo not drawn): 11% (inactive); `O=c1oc2ccc(O)c(-c3ccccc3Cl)c2s1`: 2% (inactive).
`CCOc1cc(C=O)cc(Br)c1OCc1ccc([N+](=O)[O-])cc1`: the inhibition is 28% (inactive).
With `CCOC(=O)C1=C(C)N=c2s/c(=C\c3ccc(-c4ccc(Cl)cc4Cl)o3)c(=O)n2C1c1ccc(C)cc1` (stereo not drawn), the inhibition was 5% (inactive).
For `COc1ccccc1N1CCN(/N=C/C=C\c2ccco2)CC1`, the inhibition was 8% (inactive).
As to `Cc1ccc([N+](=O)[O-])cc1NC(=O)COc1ccc(Cl)cc1C`, the inhibition is 13% (inactive).
For `O=C1NC(=O)N(Cc2ccccc2)C(=O)/C1=C/c1ccc(-c2ccc([N+](=O)[O-])cc2)o1`, the inhibition was 63% (active).
Next, `CC1CCc2c(sc(N)c2C#N)C1` (stereo not drawn): 57% (active); `CCC(=O)Nc1sc(Cc2ccccc2)c(C)c1C(N)=O`: 1% (inactive); `CCOc1cc(C(=O)NCc2ccccc2OC)cc(OCC)c1OCC`: 2% (inactive).
Then `COc1cccc(N2C(=O)/C(=C/c3ccc(O)c(O)c3)SC2=S)c1`, with 75% (active); and `Cc1ccc(N(Cc2ccc(C(=O)N/N=C/c3cc(Br)c(C)o3)cc2)S(C)(=O)=O)cc1C`, with 19% (inactive).
Then `CN1C(=O)S/C(=C/c2ccc(Sc3ccccc3)o2)C1=O`, with 52% (active).
In the case of `Brc1ccc(/C=N/Nc2ncnc3c2cnn3-c2ccccc2)cc1`, the inhibition was 6% (inactive).
Then `Cc1ccccc1C(=O)Nc1sc2c(c1C(=O)Nc1cccc3ccccc13)CCC2`, with 13% (inactive).
For `C/C(=N\N1CCN(Cc2cccc3ccccc23)CC1)c1cccs1`, the inhibition is 19% (inactive).
Next, `COc1cc2ccccc2cc1C(=O)Nc1ccc(Br)cc1F`: 18% (inactive).
Next, `CCOc1ccccc1OCCCCOc1cc(C)ccc1Cl`: 5% (inactive).
Next, `Cc1ccc(N2C(=O)CC(Sc3ccccc3C(=O)O)C2=O)c([N+](=O)[O-])c1` (stereo not drawn): 0% (inactive); `CC1(C)Cc2cc3c(=O)[nH]c(=S)[nH]c3nc2CO1`: 0% (inactive); `O=S(=O)(N=C1C(Cl)=C(Cl)C(=NS(=O)(=O)c2ccccc2)C(Cl)=C1Cl)c1ccccc1`: 31% (inactive).
As to `O=C1NC(=O)N(c2ccc(Cl)cc2)C(=O)/C1=C/c1cccn1-c1ccccc1`, the inhibition was 12% (inactive).
Consider `O=C(Nc1cccc2ccccc12)ON=C1c2ccccc2-c2ccccc21`, for which the inhibition was 56% (active).
In the case of `Cc1ccc2nc(-c3cc(NC(=S)NC(=O)c4cccc(F)c4)ccc3Cl)oc2c1`, the inhibition is 51% (active).
For `CC1=NN(c2ccc(S(N)(=O)=O)cc2)C(=O)/C1=C\c1ccc(-c2ccc(C)c(Cl)c2)o1`, the inhibition is 53% (active).
Next, `Cc1ccccc1OCC(=O)Nc1ccc(O)c(-c2nc3ccccc3s2)c1`: 14% (inactive).
As to `O=C(NCCCN1CCOCC1)/C(=C/c1ccc(-c2ccc(Cl)cc2)o1)NC(=O)c1ccccc1`, the inhibition is 0% (inactive).
On to `COc1ccc(N2C(=O)NC(=O)/C(=C\c3cc(I)c(OC)c(OC)c3)C2=O)cc1`, for which the inhibition was 7% (inactive).
Regarding `Cc1ccc(-c2nc3cc(NC(=O)/C=C/c4ccco4)ccc3o2)cc1`, the inhibition is 12% (inactive).
Next, `O=C(N/N=C/c1cc([N+](=O)[O-])ccc1O)c1ccc(O)c(O)c1`: 35% (inactive); `Cc1ccc(CNC(=O)C(=O)NCC2CCCO2)cc1` (stereo not drawn): 9% (inactive); `Cc1sc(NC(=O)c2ccccc2C(=O)O)c(C#N)c1C`: 3% (inactive).
Then `CCOC(=O)c1ccc(N2C(=O)C3C(C2=O)C2(c4ccccc4)C(=O)C3(c3ccccc3)C(c3ccc(OC)cc3)=C2c2ccc(OC)cc2)cc1` (stereo not drawn), with 44% (inactive); and `Cc1cn(C(=O)C(C)N2C(=O)c3ccccc3C2=O)c(C)n1` (stereo not drawn), with 53% (active).
Then `NC(=O)c1c(N)sc2c1CCCCCCCCCC2`, with 28% (inactive); and `O=C(Nc1ccc(F)cc1F)c1cnn2c1NC(c1cccs1)CC2C(F)(F)F` (stereo not drawn), with 5% (inactive).
Take `N#C/C(=C\C=C\c1ccccc1[N+](=O)[O-])c1nc(-c2cc3cc([N+](=O)[O-])ccc3oc2=O)cs1`: the inhibition was 6% (inactive).
Then `COc1cc(/C=C/C(=O)c2c(-c3ccccc3)c3cc(Br)ccc3[nH]c2=O)cc(OC)c1OC`, with 0% (inactive); and `Cc1ccc(-c2nc3cc(Cl)cc(Cl)c3o2)cc1NC(=O)c1ccc2c(c1)OCCO2`, with 24% (inactive).
Consider `O=C(NCc1cccnc1)c1cnn2c(C(F)(F)F)cc(-c3ccc4c(c3)OCO4)nc12`, for which the inhibition was 11% (inactive).
Next, `COc1ccc2c(c1)N(C(=O)c1ccc(C(C)(C)C)cc1)C(C)(C)c1ssc(=S)c1-2`: 15% (inactive).
Then `Cn1ccnc1SCC(=O)n1c2c(c3ccccc31)CCCC2`, with 0% (inactive).
With `CC(C)c1ccccc1OCCCCN1CCCCC1`, the inhibition is 8% (inactive).
Next, `CCCC(=O)Nc1cc(-c2nc3cc(Cl)ccc3o2)ccc1C`: 12% (inactive).
Next, `O=c1[nH]c(=O)n(-c2ccccc2Cl)c(O)c1C=C1C=CC=N1`: 0% (inactive).
Consider `CCOC(=O)C1=C(C)N=c2s/c(=C\c3ccc(-c4ccc(Cl)cc4Cl)o3)c(=O)n2C1c1ccc(OC)cc1` (stereo not drawn), for which the inhibition is 12% (inactive).
Then `O=C1S/C(=C/c2ccccc2)C(=O)N1CNc1ccc(I)cc1`, with 3% (inactive).
For `CCCCCCOC(=O)C1=C(C)NC(=O)NC1c1ccc(Br)cc1` (stereo not drawn), the inhibition is 53% (active).
In the case of `COc1ccc(C(=O)NC(=S)Nc2cccc(-c3nc4cc(C)ccc4o3)c2)cc1[N+](=O)[O-]`, the inhibition was 23% (inactive).
Next, `COc1cc(C=O)ccc1OCCCCOc1c(C)cc(C)cc1Br`: 31% (inactive).
Next, `COC(=O)c1ccc(CSc2nnc(CCCN3C(=O)c4cccc5cccc(c45)C3=O)n2-c2ccccc2)cc1`: 15% (inactive); `CCOc1ccc(C(=O)NC(=S)Nc2ccc3nn(-c4ccccc4)nc3c2)cc1[N+](=O)[O-]`: 18% (inactive); `Cc1ccc(NC(=O)/C=C/c2ccc3c(c2)OCO3)c(C)c1`: 10% (inactive).
Next, `Brc1ccccc1OCCCCCn1ccnc1`: 5% (inactive).
Turning to `Cc1ccc2nc(-c3ccc(NC(=S)NC(=O)c4ccc(F)cc4)cc3)oc2c1`, the inhibition was 45% (inactive).
Regarding `Cc1nn(-c2ccccc2)c2c1C(c1ccc(O)cc1)C(C#N)=C(N)O2` (stereo not drawn), the inhibition was 3% (inactive).
Regarding `O=[N+]([O-])c1ccc(C2Nc3c(cccc3[N+](=O)[O-])C3C=CCC32)cc1` (stereo not drawn), the inhibition was 35% (inactive).
Then `C#CCOc1ccc(/C=C2/C(=O)NC(=O)N(c3ccccc3F)C2=O)cc1`, with 0% (inactive); and `COC(=O)C1=C(C)N(Cc2ccccc2)C(=O)/C1=C\c1cccs1`, with 4% (inactive).
Next, `Cc1ccc(C)n1-c1ccccc1C(=O)O`: 15% (inactive); `COc1ccc(OCC(=O)N/N=C\c2cc(O)c(O)c(Br)c2)c(Br)c1`: 64% (active); `CCOC(=O)C(CC)P(=O)(c1ccccc1)c1ccccc1` (stereo not drawn): 0% (inactive).
Then `O=C(N/N=C/c1cccc(/C=N/NC(=O)c2cccnc2)c1)c1cccnc1`, with 0% (inactive); and `O=C(/C(=C\c1ccc([N+](=O)[O-])cc1)n1cncn1)c1ccc(Cl)cc1Cl`, with 16% (inactive); and `Cc1ccccc1C(=O)NC(=S)Nc1ccc2c3c(cccc13)CC2`, with 21% (inactive).
With `Cc1ccc(-n2c(C)cc(/C=N/NC(N)=S)c2C)cc1`, the inhibition was 15% (inactive).
Then `COc1cccc(C(=O)Nc2ccc(-c3nc4cc(C)ccc4o3)c(O)c2)c1`, with 36% (inactive); and `Cc1ccc2nc(-c3ccc(NC(=O)/C=C/c4ccco4)cc3)oc2c1`, with 11% (inactive).
Then `CN1CCN(/N=C/c2ccc([N+](=O)[O-])s2)CC1`, with 6% (inactive); and `COc1ccc(-c2nc3cc(NC(=S)NC(=O)c4ccccc4OC)ccc3o2)cc1Cl`, with 13% (inactive).
Regarding `O=C(Cc1ccccc1)Nc1ccc(C(=O)Nc2ccc(Cl)cc2Cl)cc1`, the inhibition is 59% (active).
Next, `Cc1ccc(Cl)cc1NC(=O)C(=O)NN=C1CCN(C)CC1`: 0% (inactive); `COc1ccc(/C=C2/Sc3ccccc3C2=O)cc1`: 5% (inactive).
Take `CS(=O)(=O)N(Cc1ccc(Cl)cc1)c1ccc(C(=O)Nc2cccc(C(F)(F)F)c2)cc1`: the inhibition is 1% (inactive).
Next, `CCOC(=O)C1=C(C)N=c2s/c(=C\c3ccc(OCc4cccc5ccccc45)c(OCC)c3)c(=O)n2C1c1ccc(OC)c(OC)c1` (stereo not drawn): 0% (inactive).
Consider `CCCOC(=O)c1c(NC(=O)Cc2ccc(OC)cc2)sc2c1CCCC2`, for which the inhibition is 40% (inactive).
